Screening data: PubChem BioAssay, National Center for Advancing Translational Sciences (NCATS)
Compounds with a hit are over-represented: about 0.74% of the library has one in this group of screens.
LDHA block: LDHA (human) enzyme inhibition; purified LDHA, NADH/diaphorase-resazurin fluorescence; stronger effect = lower value; actives 0.15% (n = 480,000); activity change, % (values are at about 110 or 230 µM); P00338; in the data active = activity change below about -30%; inconclusive = mostly about -25% to -30%;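 note: plate controls were DMSO wells for no effect and wells without enzyme for full effect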
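LDH5 2 nM; NADH 0.06 mM, pyruvate 0.2 mM; 200 mM Tris pH 7.4, EDTA, Tween-20; 5 min RT. Detection: diaphorase 0.133 mg/mL + resazurin 37 µM, fluorescence ex540/em590 at 0 and 20 min; normalized to enzyme-free and DMSO wells.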
Vif-A3G inh: inhibitors of Vif-APOBEC3G interaction; AID 602310; Potency, µM (top dose mostly 46.1 µM), for inactives: at the top dose activity, negative = active, hits mostly inhibitors; actives 0.076% (n = 410,000); HeLa A3G-eYFP + Vif (tagged APOBEC3G with the HIV-1 protein that degrades it), YFP fluorescence, overnight; Q9HC16; note: potency is the fitted concentration of half-maximal effect; % is set by controls: 0 for no effect and ±100 for the full control effect; nearly all actives have a fitted effect of over 60% in size
Target sequence (Q9HC16 whole entry, looked up): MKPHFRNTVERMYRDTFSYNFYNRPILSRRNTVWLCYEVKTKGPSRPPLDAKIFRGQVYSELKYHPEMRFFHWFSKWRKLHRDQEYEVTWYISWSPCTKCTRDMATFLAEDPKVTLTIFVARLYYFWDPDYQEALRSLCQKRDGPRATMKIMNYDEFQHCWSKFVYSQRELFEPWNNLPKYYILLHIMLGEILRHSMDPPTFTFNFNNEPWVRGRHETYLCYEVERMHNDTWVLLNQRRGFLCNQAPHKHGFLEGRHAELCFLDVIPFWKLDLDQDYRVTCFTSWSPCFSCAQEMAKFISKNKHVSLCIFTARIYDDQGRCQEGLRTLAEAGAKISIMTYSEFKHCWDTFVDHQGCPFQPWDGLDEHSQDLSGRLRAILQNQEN
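Read-out is eYFP fluorescence (Ex 488/Em 500-530) from Vif-expressing HeLa A3G-eYFP cells; more signal means A3G escaped Vif-mediated degradation. Cells plated overnight, compound pinned in, incubated overnight at 37 deg C.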
PINK1 modulator: changes PINK1 expression. actives 0.2% (n = 410,000). AID 624263. Potency, µM (titrated, usually from 76.6 µM), without a hit: at the highest dose activation (PINK1 increase), hits mostly activators. PINK1 immunofluorescence, high-content cytometry, 24 h; active = well fitted activation curve with a large enough effect; inconclusive = small, poorly fitted or top-dose-only effect; cell line not stated here; note: potency is the fitted concentration of half-maximal effect; % of control where 0% means no effect; nearly all actives have a fitted effect of over 65% in size
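Readout is PINK1 immunofluorescence, quantified alongside mitochondrial, cell and nuclear markers by laser-scanning microplate cytometry. Cells from a stable line were exposed to compound titrations (5 concentrations) for 24 hours, with CCCP controls.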
Akt phos inh: inhibitors of Akt phosphorylation | Neuro2A IGF-stimulated pAkt S473 HTRF, 20 min; stronger effect = lower value | activity change, % for hits at 50 µM | actives 0.32% (n = 360,000) | AID 651550; in the data active = activity change below about -80%; inconclusive = mostly about -51% to -80%; note: % is set by controls: 0 for no effect and ±100 for the full control effect
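Single-point screen (50 µM final compound) in Neuro2A cells stimulated 20 min with 6 nM IGF at 37 deg C. After lysis, Ser473-phosphorylated Akt read by HTRF (ex 330 nm, em 615/665 nm) as the 665/615 ratio.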
Vif-APOBEC3F blk: blocks the Vif interaction with APOBEC3F; HeLa A3F-eYFP + Vif (tagged APOBEC3F with the HIV-1 protein that degrades it), YFP fluorescence increase; Potency, µM (top dose mostly 46.1 µM), inactives show top-dose activity, negative = active; actives 0.2% (n = 390,000); AID 602313; note: potency is the fitted concentration of half-maximal effect; % of control where 0% means no effect; nearly all actives have a fitted effect of over 65% in size
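Fluorescence increase (Ex 488/Em 500-530) after overnight compound treatment at 37 deg C flags inhibition of Vif-driven A3F-eYFP loss in stable HeLa A3F-eYFP/Vif cells seeded overnight beforehand.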
Glioma ERSR ind: ER stress response induction in glioma | actives 0.02% (n = 420,000) | Potency, µM, inactives show top-dose activation, usual class: activators | AID 602332 | U87-MG GRP78 promoter luciferase reporter, 16 h; note: potency is the fitted concentration of half-maximal effect; series mostly up to about 76 µM; % of control where 0% means no effect; nearly all actives have a fitted effect of over 35% in size
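ERSR induction read as luciferase luminescence (Bright-Glo, 10 min at room temperature) in stably transfected human U87-MG glioma cells exposed to compounds for 16 h, using GRP78 as sensor.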
An asterisk follows results filed as active; i = inactive; ? = inconclusive; / = not tested or not shown; ! = repeats disagree; [ ] = dose if it differs, or a comment. Unless noted, calls come from the whole dose curve; as a rule, active = well fitted curve in the direction sought with a large enough effect; inconclusive = small, poorly fitted or top-dose-only effect, or another doubt; inactive = no such curve, though single readings can be large; an effect the other way counts as inactive or inconclusive.

SMILES	LDHA block	Vif-A3G inh	PINK1 modulator	Akt phos inh	Vif-APOBEC3F blk	Glioma ERSR ind
COc1ccc(N2C(=O)C(C)(C)CS2(=O)=O)cc1S(=O)(=O)N1CCCc2ccccc21	-3.1	/	/	/	/	/
CNC(=S)NNC(=O)C(Sc1ccccc1)c1ccccc1 (stereo not drawn)	-32.0*	/	/	/	/	/
O=C1c2cc(Br)ccc2N(Cc2ccc(Br)cc2)S(=O)(=O)C1c1cc(Cl)c(Cl)cc1[N+](=O)[O-] (stereo not drawn)	-43.3*	5.1%	?	i	-3.7%	-4.2%
Cc1ccc(C)c(NC(=O)CCn2cnc3c2c(=O)n(C)c(=O)n3C)c1	4.8	/	/	/	/	/
O=C(Nc1cccc(Cl)c1)Nc1cc(S(=O)(=O)N2CCCCC2)ccc1Cl	-3.0	-1.3%	14.1µM*	i	-15.4%	-3.6%
Clc1nc2ccccc2cc1CSc1ccc2c(c1)OCCO2	3.4	/	/	/	/	/
CCN(CC)c1ccc(/C=N/N2CC(=O)NC2=S)cc1	-2.1	3.2%	39.8µM*	i	?	-1.4%
Cn1c(SCC(=O)NCc2ccc3c(c2)OCO3)nnc1-c1cccs1	-2.1	-0.6%	-2.1%	i	-2.0%	0.2%
O=C(Nc1ccc(Oc2ccc(NC(=O)Nc3ccc([N+](=O)[O-])cc3)cc2)cc1)Nc1ccc([N+](=O)[O-])cc1	-3.9	6.5%	28.2µM*	i	3.5%	-8.0%
COc1ccc2cc(C#N)c(SCC(=O)Nc3nonc3C)nc2c1	-1.7	-0.8%	?	i	-7.7%	1.6%
CCCCN(C(=O)c1ccc([N+](=O)[O-])s1)c1c(N)n(CCCC)c(=O)[nH]c1=O	7.0	-16.7%	-0.4%	i	12.6µM*	-3.5%
CCN(CC)S(=O)(=O)c1ccc(C)c(NC(=O)CNc2cccc(S(=O)(=O)N3CCOCC3)c2)c1	-3.0	-4.6%	6.6%	i	-28.5%	-2.1%
Cc1cc(N2CCCC2)ccc1/C=C1\NC(=S)N(C)C1=O	3.4	?	21.4%	i	6.31µM*	-1.9%
Cc1ccc(NC(=O)/C(C#N)=C/c2ccc(C)s2)c(C)c1	-1.3	11.2µM*	11.5%	i	?	-2.3%
Cc1nc2c3cc(Cl)ccc3n(CCN3CCCCC3)c2s1	-0.3	-14.5%	3.98µM*	i	-16.6%	-3.7%
Ic1cc2c(-c3ccccc3)c(-c3ccccc3)[nH]c2c2ccccc12	0.7	/	/	/	/	/
Cc1cc(C)cc(NC(=S)NC(=O)C2CC2)c1	-16.6	0.5%	1.7%	i	12.6µM*	-0.1%
Cc1cc(C)cc(N2CC(c3nc(-c4ccc5c(c4)OCO5)no3)CC2=O)c1 (stereo not drawn)	3.1	/	/	/	/	/
CCN(CC)S(=O)(=O)c1ccc(C)c(NC(=S)Nc2cccc(S(=O)(=O)N3CCCCCC3)c2)c1	-1.4	1.5%	25.1µM*	i	-6.7%	-4.1%
O=C1N/C(=C/c2ccc(N3CCCC3)cc2)C(=O)N1c1ccccc1	-5.2	-13.6%	?	i	?	3.4%
C=CCNC(=O)NC(=O)CN(CC)c1cc(C)cc(C)c1	11.2	/	/	/	/	/
COC(=O)C1=C(C)NC(=O)CC1C(=O)Nc1cc(Cl)cc(Cl)c1 (stereo not drawn)	-7.0	/	/	/	/	/
O=C(O)CN1C2=C(C(=O)CCC2)C(c2ccc(Cl)cc2)C2=C1CCCC2=O	-11.5	/	/	/	/	/
COc1ccc(N=Cc2oc3ccc4ccccc4c3c2O)cc1	-4.0	8.91µM*	0.2%	i	7.94µM*	-1.8%
COc1ccc(-c2coc3cc4oc(=O)c(CC(=O)O)c(C)c4cc23)cc1	-3.8	0.6%	0.6%	i	3.0%	3.5%
SMILES	LDHA block	Vif-A3G inh	PINK1 modulator	Akt phos inh	Vif-APOBEC3F blk	Glioma ERSR ind
Cc1c(N=C2N=C(NC(=O)c3ccc(F)cc3)c3ccccc32)c(=O)n(-c2ccccc2)n1C	-4.4	-1.0%	39.8µM*	i	-10.8%	-1.3%
Cc1cc(=O)n2c(n1)NC(Nc1ccc(F)cc1)=NC2c1cccs1 (stereo not drawn)	-37.4*	/	/	/	/	/
O=C(Cn1ccc2ccccc21)Nc1ccc2c(c1)OCO2	-35.8*!	-8.2%	8.0%	i	-18.5%	1.9%
Cc1ccc(-c2nn3c(C(C)C)nnc3c3ccccc23)cc1S(N)(=O)=O	4.2	/	/	/	/	/
Cc1cccc(C)c1NC(=S)NC(C)CCc1ccccc1 (stereo not drawn)	-1.8	0.2%	0.3%	i	7.08µM*	-3.3%
O=S(=O)([N-]c1nc2ccccc2nc1-[n+]1ccc(-c2ccncc2)cc1)c1ccccc1	-7.3	-2.8%	-2.1%	i	3.55µM*	-4.2%
COc1ccc(C(=O)/C=C/Nc2ccc([N+](=O)[O-])cc2C)cc1OC	1.9	?	28.2µM*	i	-5.7%	-3.5%
COc1cccc(C(=O)NCC2OCCc3ccccc32)c1 (stereo not drawn)	-7.4	2.1%	3.8%	/	1.6%	-2.1%
COc1cc(OC)cc(-n2nnnc2SCC(=O)NC2CCCC2)c1	-11.5	-6.0%	-0.2%	-115.1%*	-6.7%	-3.1%
O=C(Cc1ccc(Cl)cc1)Nc1ncc([N+](=O)[O-])s1	-2.0	-2.1%	?	i	-4.0%	0.8%
CCCCn1c(SCC(=O)Nc2cc(C)on2)nc2ccccc2c1=O	-8.7	2.7%	12.6%[38.3 µM]	-105.5%*	0.0%	0.8%
COC(=O)c1ccc(OC(=O)c2ccc3c(c2)NC(=O)CS3)cc1	15.2	/	/	/	/	/
Cc1[nH]c(=O)[nH]c(=O)c1S(=O)(=O)N1CCCC(C(=O)N2CCN(c3ccccc3Cl)CC2)C1 (stereo not drawn)	-7.2	-6.3%	-0.7%	-124.4%*	-4.5%	-5.1%
Cc1c(S(=O)(=O)N2CCCC2c2ccc(Cl)cc2)cnn1C(F)F (stereo not drawn)	25.0	/	/	/	/	/
COC(=O)c1ccc(Nc2c([N+](=O)[O-])ccc3nonc23)cc1	-3.5	?	14.1µM*	i	25.1µM*	-3.4%
O=C(NCc1ccc2c(c1)OCO2)N1CCN(S(=O)(=O)c2ccccc2F)CC1	1.5	/	/	/	/	/
CCC(C)Sc1cc(-c2nc3ccc(C)cn3c2NCc2ccccc2)ccc1OC (stereo not drawn)	1.9	-6.6%	?	i	-0.1%	-4.8%
CC(Oc1ccc(F)cc1)C(=O)Nc1ccc(-c2nc3ccccc3o2)cc1 (stereo not drawn)	0.5	/	/	/	/	/
O=C(Nc1nc2c(F)cccc2s1)c1ccc(S(=O)(=O)N2CCCc3ccccc32)cc1	-1.9	-2.8%	12.4%	/	1.0%	-2.5%
COC(=O)c1ccc(NC(=O)CSc2nnc(-c3ccccc3OC)n2-c2ccccc2)cc1	-4.8	/	/	/	/	/
COc1ccc2nc3ccccc3nc2c1NC(=O)c1ccc(Cl)cc1Cl	-0.7	3.98µM*	3.8%	i	?	-2.2%
CC(C)(C)C(=O)/C=C(\N)c1ccncc1	-4.6	?	5.3%	-101.1%*	-1.5%	-3.8%
Cc1ccc2nc(/C(C#N)=C/c3ccc(-c4cccc(Cl)c4)o3)[nH]c2c1	-0.9	7.94µM*	?	/	3.16µM*	3.0%
CCOc1ccc(C2CC(=O)NC3=C2C(=O)CCC3)cc1Cl (stereo not drawn)	-1.2	0.1%	-2.0%	-107.0%*	-8.9%	-2.9%
FC(F)(F)Oc1ccc(NC(=S)Nc2ccc(OC(F)(F)F)cc2)cc1	-3.2	3.9%	15.8µM*	i	2.7%	-3.8%
O=C(O)CCc1ccccn1	-20.1	/	/	/	/	/
O=C(O)c1csc(-n2nc(-c3ccccc3)cc2C(F)(F)F)n1	-87.4*	0.6%	-1.5%	i	9.1%	-4.6%
CSc1nsc(/C=C/Nc2ccc(C)cc2)c1C#N	10.2	12.6µM*	15.1%	i	?	2.1%
